Reference: PubChem BioAssay AID1159580 (chemical genetic matrix, 2015)
“And” between values parts separate entries of the source, which are not always exact repeats. Equal entries are not always repeated. Screen size: about 5,500 compounds; about 2,000 (36%) were called active. Inconclusive results (about 18%) are left out. Rule as the data show it: active = normalized growth mostly below about 0.91 (no sharp cut-off); inconclusive = no clear call, values can overlap the other calls; inactive = mostly above about 0.92. The list shows a part of the results.

Experiment: chemical genetic growth profiling, strain panel (AID 1159580);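 also: tested at 20 µM; growth read once vehicle control cultures reached saturation at 30 °C; 1 = growth at the plate median or of vehicle wells; lower values mean less growth of the strain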
Conditions: S. cerevisiae deletion strains, growth OD

Measured: normalized growth

O=C(c1ccccc1)c1ccc2n1CCC2C(=O)O (stereo not drawn)
inactive: locus YAL013W, strain DEP1, stronger effect = lower value 0.993 | locus YAL021C, strain ccr4, stronger effect = lower value 0.98 | locus YAL026C, strain drs2, stronger effect = lower value 0.983 | locus YAL030W, strain snc1, stronger effect = lower value 0.978 | locus YAL040C, strain CLN3, stronger effect = lower value 1.01 | locus YBL061C, strain skt5, stronger effect = lower value 1.01 | locus YBR009C, strain hhf1, stronger effect = lower value 0.991 | locus YBR021W, strain FUR4, stronger effect = lower value 0.988 | locus YBR023C, strain chs3, stronger effect = lower value 1.01 | locus YBR171W, strain sec66, stronger effect = lower value 0.994 | locus YBR229C, strain ROT2, stronger effect = lower value 1.01 | locus YBR231C, strain swc5, stronger effect = lower value 1.01 | locus YBR279W, strain paf1, stronger effect = lower value 1.01 | locus YCL011C, strain gbp2, stronger effect = lower value 0.974 | locus YCL016C, strain dcc1, stronger effect = lower value 0.995 | locus YCL029C, strain bik1, stronger effect = lower value 0.956 | locus YCL061C, strain MRC1 (second series), stronger effect = lower value 1.02 | locus YCL069W, strain vba3, stronger effect = lower value 0.979 | locus YCR088W, strain abp1, stronger effect = lower value 1.01 | locus YDL005C, strain med2, stronger effect = lower value 0.967 | locus YDL035C, strain GPR1, stronger effect = lower value 0.987 | locus YDL040C, strain nat1, stronger effect = lower value 0.997 | locus YDL074C, strain BRE1, stronger effect = lower value 1.05 | locus YDL101C, strain DUN1, stronger effect = lower value 1 | locus YDL134C, strain PPH21, stronger effect = lower value 0.988 | locus YDL185W, strain tfp1, stronger effect = lower value 0.958 | locus YDL192W, strain arf1, stronger effect = lower value 0.968 | locus YDR001C, strain nth1, stronger effect = lower value 0.968 | locus YDR069C, strain doa4, stronger effect = lower value 1.01 | locus YDR101C, strain arx1, stronger effect = lower value 1.01 | locus YDR137W, strain rgp1, stronger effect = lower value 0.945 | locus YDR150W, strain NUM1, stronger effect = lower value 0.994 and 1.01 | locus YDR159W, strain sac3, stronger effect = lower value 0.955 | locus YDR162C, strain NBP2, stronger effect = lower value 0.982 | locus YDR195W, strain ref2 0.975 | locus YDR297W, strain sur2, stronger effect = lower value 0.991 | locus YDR318W, strain mcm21, stronger effect = lower value 0.969 | locus YDR334W, strain swr1, stronger effect = lower value 0.976 | locus YDR335W, strain msn5, stronger effect = lower value 0.988 | locus YDR363W, strain ESC2, stronger effect = lower value 1.02 | locus YDR388W, stronger effect = lower value 0.981 | locus YDR392W, strain spt3, stronger effect = lower value 0.935 | locus YDR502C, strain sam2, stronger effect = lower value 0.987 | locus YEL003W, strain gim4, stronger effect = lower value 0.997 | locus YEL037C, strain rad23, stronger effect = lower value 0.984 | locus YEL061C, strain CIN8 (second series), stronger effect = lower value 0.999 | locus YEL061C, strain CIN8, stronger effect = lower value 0.994 | locus YER002W, strain NOP16, stronger effect = lower value 0.998 | locus YER015W, strain faa2, stronger effect = lower value 0.99 | locus YER016W, strain bim1, stronger effect = lower value 0.988 | locus YER110C, stronger effect = lower value 0.96 | locus YER111C, strain swi4, stronger effect = lower value 1 | locus YER155C, strain BEM2 (second series), stronger effect = lower value 1.01 | locus YER155C, strain BEM2, stronger effect = lower value 1 | locus YER167W, strain BCK2, stronger effect = lower value 0.997 | locus YFR010W, strain ubp6, stronger effect = lower value 0.981 | locus YGL078C, strain dbp3, stronger effect = lower value 0.982 | locus YGL086W, strain mad1, stronger effect = lower value 0.995 | locus YGL167C, strain pmr1, stronger effect = lower value 0.998 | locus YGL173C, strain kem1, stronger effect = lower value 1 | locus YGL227W, strain vid30, stronger effect = lower value 0.996 | locus YGL240W, strain doc1, stronger effect = lower value 1.02 | locus YGL248W, strain PDE1, stronger effect = lower value 1.01 | locus YGL253W, strain hxk2, stronger effect = lower value 0.974 | locus YGR135W, strain pre9, stronger effect = lower value 0.974 | locus YGR252W, strain gcn5, stronger effect = lower value 0.996 | locus YHR013C, strain ard1, stronger effect = lower value 0.994 | locus YHR027C, strain rpn1, stronger effect = lower value 1.01 | locus YHR030C, strain SLT2, stronger effect = lower value 0.988 and 0.999 | locus YHR079C, strain IRE1 (second series), stronger effect = lower value 0.965 | locus YHR079C, strain IRE1, stronger effect = lower value 1.02 | locus YHR094C, strain hxt1, stronger effect = lower value 0.985 | locus YHR129C, strain ARP1, stronger effect = lower value 0.991 | locus YHR142W, strain chs7, stronger effect = lower value 0.975 | locus YHR200W, strain rpn10, stronger effect = lower value 0.96 | locus YIL066C, strain RNR3, stronger effect = lower value 1 | locus YIL073C, strain SPO22, stronger effect = lower value 0.922 | locus YIL125W, strain kgd1, stronger effect = lower value 0.985 | locus YIR030C, strain dcg1, stronger effect = lower value 0.973 | locus YJL092W, strain hpr5, stronger effect = lower value 0.984 | locus YJL095W, strain BCK1 (second series), stronger effect = lower value 0.993 | locus YJL095W, strain BCK1, stronger effect = lower value 1.03 and 0.992 | locus YJL115W, strain asf1, stronger effect = lower value 0.984 | locus YJL129C, strain trk1, stronger effect = lower value 1.02 | locus YJL134W, strain LCB3, stronger effect = lower value 0.99 | locus YJL154C, strain vps35, stronger effect = lower value 0.975 | locus YJL164C, strain tpk1, stronger effect = lower value 0.965 | locus YJL166W, strain qcr8, stronger effect = lower value 1.02 | locus YJL168C, strain set2, stronger effect = lower value 0.979 | locus YJL187C, strain SWE1 (second series), stronger effect = lower value 1.01 | locus YJL187C, strain SWE1, stronger effect = lower value 0.986 | locus YJR043C, strain POL32, stronger effect = lower value 0.997 | locus YJR066W, strain TOR1, stronger effect = lower value 0.966
